Measured values published in PubChem BioAssay AID2314 (National Center for Advancing Translational Sciences (NCATS), 2010).
Values joined by “and” are separate entries in the source; they are usually repeats but may differ in a detail not shown here. Identical values can stand only once. About 37,000 (12%) of roughly 300,000 compounds were called active. Cut-off read from the data, not from the text of the source: active = max response mostly above about 13% (no sharp cut-off); inactive = mostly below about 14%. Shown is part of a subset that was picked to be rich in actives.

Assay: Cycloheximide Counterscreen for Small Molecule Inhibitors of Shiga Toxin; note: read at 38.3 µM for the half of the compounds with a filed dose; 0% is about no effect
Settings: cell reporter, cycloheximide protein synthesis inhibition counterscreen; hits give high values
For CCN1CCCC1CNC(=O)c1cc2cc(OC)c(OC)cc2[nH]1 (stereo not drawn), the max response was -3.29% (inactive).
In the case of Cc1cc(C)cc(NC(=O)NC2CCN(CC(=O)Nc3cccc(Cl)c3C)CC2)c1, the max response is reported as -0.314% (inactive).
In the case of CCN(CC(=O)NCCCN1CCOCC1)S(=O)(=O)c1cc(Cl)ccc1Cl, the max response is reported as 5.99% (inactive).
For CCOC(=O)Cc1csc(NC(=O)C(C)(C)C)n1, the max response was 26.6% (active).
For O=C(NC1CCN(Cc2ccccc2)CC1)c1ccccc1F, the max response was -5.27% (inactive).
In the case of Cc1ccc(C(=O)NC23CC4CC(CC(C4)C2)C3)c(Cl)c1, the max response is reported as 11.3% (inactive).
With Cc1scc(C(=O)NNC(=S)NCc2ccccc2)c1C the max response was -0.644% (inactive).
In the case of COc1ccc(N(C(=O)c2snc(C(N)=O)c2N)C(C(=O)NC2CCCC2)c2ccc(C)o2)c(OC)c1 (stereo not drawn), the max response is reported as -6.04% (inactive).
In the case of CC(Sc1cccc[n+]1[O-])C(=O)Nc1cccc(S(=O)(=O)N2CCOCC2)c1 (stereo not drawn), the max response is reported as -2.05% (inactive).
In the case of CC(C)C(O)C1CCN(Cc2nc(Cc3ccccc3Cl)no2)CC1 (stereo not drawn), the max response is reported as -3.2% (inactive).
In the case of NC(=O)c1c(NC(=O)CSc2nc(N)cc(=O)[nH]2)sc2c1CCCC2, the max response is reported as -0.688% (inactive).
For COc1cccc(CNc2nc(C(F)(F)F)nc3ccccc23)c1, the max response was -1.53% (inactive).
With O=C(O)c1[nH]c2ccccc2c1C(c1cccc(O)c1)c1c(C(=O)O)[nH]c2ccccc12 the max response was -0.808% (inactive).
For COc1ccc(N2CCN(S(=O)(=O)c3ccc4c(c3)NC(=O)C(C)C(=O)N4)CC2)cc1 (stereo not drawn), the max response was -1.38% (inactive).
With C[n+]1cc(-c2ccccc2)oc1-c1ccccc1 the max response was 52.4% (active).
For Cc1cc(Cl)nc(NC(=O)Nc2cccc(Cl)c2)n1, the max response was 19.5% (active).
With O=C(c1ccc2nc(N3CCOCC3)sc2c1)N1CCN(c2ccc(Cl)cc2)CC1 the max response was 1.7% (inactive).
For O=C(/C=C/c1ccc(Cl)cc1)Nc1ccc(S(=O)(=O)Nc2ncccn2)cc1, the max response was 5.75% (inactive).
With COc1cccc(NS(=O)(=O)c2ccc(-c3coc(C)n3)cc2)c1 the max response was 15.9% (inactive).
With Cc1occc1C(=O)Nc1cccc(Cn2cccn2)c1 the max response was 10.7% (inactive).
For COc1ccc(C(CC(=O)N2CCN(c3ccccc3)CC2)c2c(O)cc(OC)cc2OC)cc1 (stereo not drawn), the max response was -2.39% (inactive) and 0.819% (inactive).
For CCO[C@H]1OC(C(=O)NCc2ccccc2)=C[C@@H](c2coc3ccccc3c2=O)[C@@H]1CCCO, the max response was -1.05% (inactive).
For Cn1c(CNC(=O)c2ccco2)nnc1SCC(=O)N1CCN(c2ccccc2)CC1, the max response was -0.554% (inactive).
For COc1cccc(-n2nc(C(=O)N3CCN(Cc4ccccc4)CC3)c3ccccc3c2=O)c1, the max response was 1.57% (inactive).
For Cc1cc(=O)oc2c(C)c(OC(C)C(=O)NC3CCN(Cc4ccccc4)CC3)ccc12 (stereo not drawn), the max response was -2.67% (inactive).
In the case of N/C(=N\OC(=O)c1ccc([N+](=O)[O-])cc1)c1ccccn1, the max response is reported as 42.7% (active).
For CC(Sc1nnc(-c2ccccc2F)n1C1CC1)C(N)=O (stereo not drawn), the max response was -2.7% (inactive).
With O=C(C1CC(=O)N(c2ccc(Br)cc2)C1)N1CCCC1 (stereo not drawn) the max response was 4.73% (inactive).
For COc1ccccc1/C=C/C(=O)NC1CC2CCC1C2 (stereo not drawn), the max response was 14.3% (active).
With Cc1cccc(C(=O)Nc2ccc(Oc3cnccn3)cc2)c1 the max response was 22.6% (active).
With CC(=O)N1c2ccc(S(=O)(=O)N3CCCC(C(=O)NCc4ccc(Cl)cc4)C3)cc2CC1C (stereo not drawn) the max response was 10.9% (inactive).
For CSc1cccc(NC(=S)N(Cc2ccccc2)Cc2ccccn2)c1, the max response was 7.83% (inactive).
In the case of O=C(CS(=O)(=O)c1cn(Cc2ccc(Cl)cc2)c2ccccc12)N1CCOCC1, the max response is reported as -4.25% (inactive).
With COc1cc(C2C(N3C(=O)c4ccccc4C3=O)C(=O)N2c2ccc(C)c(C)c2)cc(OC)c1OC (stereo not drawn) the max response was -1.4% (inactive).
For CN(C(=O)CN1C(=O)CCSc2ccc(S(=O)(=O)N3CCCC3)cc21)c1ccccc1, the max response was 1.23% (inactive).
With N#C/C=C/N1CCN(Cc2ccc3c(c2)OCO3)CC1 the max response was -4.02% (inactive).
With CCn1c(SCc2ccccc2)nc2cc(OC)c(OC)cc2c1=O the max response was 0.431% (inactive).
With Cc1ccc(Nc2nc(-c3ccc(O)cc3O)cs2)nc1 the max response was 50.9% (active).
With Cc1nn(CC(=O)Nc2ccc(F)cc2)c(=O)c2ccccc12 the max response was 6.83% (inactive).
With COc1ccc(-c2cn3cccnc3n2)cc1 the max response was 23.9% (active).
In the case of CN1CCN(NC(=O)c2ccc(S(=O)(=O)N3CCCCCC3)cc2)CC1, the max response is reported as -2.75% (inactive).
In the case of O=C(NNC(=O)c1cc2c(s1)CCCC2)c1ccccc1, the max response is reported as 60.8% (active).
For O=C(CN1C(=O)COc2ccc(Cl)cc21)Nc1ccc(N2CCOCC2)cc1, the max response was 1.87% (inactive).
In the case of CN(C(=O)c1cccc([N+](=O)[O-])c1)c1ccccc1C(=O)NCc1ccccc1, the max response is reported as -2.25% (inactive).
In the case of COc1ccccc1CCNC(=O)c1c(C)nn(CC(C)C)c1Cl, the max response is reported as 39% (active).
With COc1ccc(Cl)cc1CSc1ncn[nH]1 the max response was 1.38% (inactive).
For COc1ccc(C2=NN(C(=O)c3ccccc3C(=O)O)C(c3ccccc3O)C2)cc1 (stereo not drawn), the max response was 40.6% (active).
For CCN1C(=O)C(CC(=O)Nc2cc(C)ccc2C)SC1=Nc1ccc(S(N)(=O)=O)cc1 (stereo not drawn), the max response was -7.73% (inactive).
With C(=N/N1CCN(c2ccccc2)CC1)/c1cccs1 the max response was 36.9% (active).
In the case of Cc1ccc(-c2noc(C3CCCN(C(=O)c4cccc(Cl)c4)C3)n2)o1 (stereo not drawn), the max response is reported as 47.3% (active).
With CC[C@H](C)[C@H](NC(=O)[C@H](Cc1ccc(O)cc1)NC(=O)[C@@H](NC(=O)[C@H](CCCN=C(N)N)NC(=O)[C@@H](N)CC(=O)O)C(C)C)C(=O)N[C@@H](Cc1cnc[nH]1)C(=O)N1CCC[C@H]1C(=O)N[C@@H](Cc1ccccc1)C(=O)O the max response was 16% (inactive).
In the case of COc1ccc(C(=O)N2CCc3cc(OC)c(OC)cc3C2c2cccc([N+](=O)[O-])c2)cc1 (stereo not drawn), the max response is reported as 0.684% (inactive).
With Cc1ccc(OCC(=O)Nc2ccc(-c3nc4ncccc4o3)cc2)cc1 the max response was -0.121% (inactive).
With OCCCNc1nccc(-c2cc(Nc3cccc(Cl)c3)ncn2)n1 the max response was 26.9% (active).
For COc1cc(C)cc(CN2CCC(Cc3ccccc3)CC2)c1O, the max response was -8.91% (inactive).
In the case of CCCn1c(C(O)c2cc(OC)ccc2OC)nc2ccccc21 (stereo not drawn), the max response is reported as -2.36% (inactive).
With CCOC(=O)c1nc(Nc2ccc(C(=O)OC)cc2)c2ccccc2n1 the max response was 9.36% (inactive).
For O=C(CSc1ncccn1)N1CCCC1, the max response was -5.34% (inactive).
For COc1ccc(NC(=O)NN2CCN(C)CC2)c(OC)c1, the max response was 0.309% (inactive).
For C/C(CC(=O)Nc1ccc(N(C)C)cc1)=N\NC(=O)c1ccccc1F, the max response was 38.4% (active).
In the case of O=C(CN1CCN(c2cccc(Cl)c2)CC1)Nc1ccc(S(=O)(=O)N2CCOCC2)cc1, the max response is reported as -3.83% (inactive).
With O=C(C[C@H]1C(=O)N(c2ccc(F)c(F)c2)C[C@@H]1Cc1ccccc1)Nc1ccccc1 the max response was 2.14% (inactive).
In the case of C=CCN(c1ccc(C(N)=O)cc1)S(C)(=O)=O, the max response is reported as -1.24% (inactive).
With CCCc1ccc(OCC(=O)NNC(=S)NC(=O)c2ccco2)cc1 the max response was -2.62% (inactive).
For N#Cc1c(-c2cccs2)nc(SCC(=O)c2ccc(Br)cc2)[nH]c1=O, the max response was 2.73% (inactive).
For Cc1ccc(C(=O)NNC2=Nc3cc([N+](=O)[O-])ccc3OC2)cc1, the max response was 20.2% (active).
In the case of COc1cccc(-c2cc(=O)c3cc(NC(=O)c4ccc(C)cc4)ccc3[nH]2)c1, the max response is reported as -0.33% (inactive).
For CCc1ccc(-c2cc(C)no2)cc1S(=O)(=O)NCCc1ccc(S(N)(=O)=O)cc1, the max response was -3.78% (inactive).
With Cc1ccc(-c2cccc([C@H]3[C@@H]4C=CC[C@@H](C)[C@@H]4C(=O)N3Cc3ccccc3)c2)cc1 the max response was 2.34% (inactive).
With C/C(CC(=O)Nc1cccc(C(F)(F)F)c1)=N\NC(=O)C(=O)NCC(C)C the max response was -3.56% (inactive).
For Nc1nc(SCC(=O)NCCN2CCOCC2)nc2sc3c(c12)CCC3, the max response was -2.27% (inactive).
In the case of CC(NC(=O)c1ccc(N2CCNCC2)c([N+](=O)[O-])c1)C12CC3CC(CC(C3)C1)C2 (stereo not drawn), the max response is reported as -1.62% (inactive).
For C/C(=N/NC(=O)c1cc(Cl)ccc1O)C12CC3CC(CC(C3)C1)C2, the max response was 18.4% (inactive).
For CC(C)=C(NC(=O)c1ccccc1)C(=O)N/N=C(\C)c1ccccc1O, the max response was 1.01% (inactive).
In the case of O=C(c1cc(-c2ccc(O)cc2)on1)N1CCOCC1, the max response is reported as 27.7% (active).
In the case of O=C(Nc1ccc(S(=O)(=O)Nc2ncccn2)cc1)C12CC3CC(CC(C3)C1)C2, the max response is reported as 1.99% (inactive).
For CN(C(=O)C1CCN(c2ncnc3c2nc2n3CCCCC2)CC1)C1CCCCC1, the max response was -1.8% (inactive).
For CC(=O)Nc1ccccc1C(=O)OCC(=O)c1cccc2ccccc12, the max response was 7.37% (inactive).
With CNC(=O)C(NC(=O)c1ccccc1)=C(C)C the max response was 3.38% (inactive).
For CCN(CC)CCN1C(=O)C2C(C(=O)Nc3ccc(Br)cc3)C3C=CC2(O3)C1C(=O)NC1CCCCC1 (stereo not drawn), the max response was -5.6% (inactive).
With O=C(CN1CCN(S(=O)(=O)c2cc(Cl)ccc2Cl)CC1)c1ccc(O)c(O)c1 the max response was 6.66% (inactive).
For C#CCSc1nnc(-c2sc3ccccc3c2Cl)o1, the max response was 46.5% (active).
For CC1CC(C)CN(CCC(=O)Nc2ccc3c(c2)CCC3)C1 (stereo not drawn), the max response was -6.42% (inactive).
In the case of O=C(COC(=O)c1c2c(nc3ccccc13)CCCC2)c1ccc(Br)s1, the max response is reported as 25% (active).
With CCOC(=O)N1CCN(S(=O)(=O)N2CCCC(C(=O)NCCCN3CCC(C)CC3)C2)CC1 (stereo not drawn) the max response was 1.6% (inactive).
In the case of O=C1C=CC(=O)N1c1ccc(N2CCCCC2)cc1, the max response is reported as 8% (inactive).
With CCOc1ccc(NC(=O)CCC(=O)NNC(=O)NC2CCCCC2)cc1 the max response was -3.92% (inactive).
With Cc1c(C=O)c2ccccc2n1CCOc1ccccc1 the max response was 11.4% (inactive).
In the case of CCOC(CNC(=O)C1CCN(S(=O)(=O)c2ccc3nc4c(c(C(=O)O)c3c2)CC(C)CC4)CC1)OCC (stereo not drawn), the max response is reported as -3.45% (inactive).
For Cc1ccc2nc(-c3ccc(NC(=O)CN(C)S(=O)(=O)c4ccccc4)cc3)sc2c1, the max response was 41.9% (active).
In the case of O=C(NCC1CCCO1)c1cc2c([nH]c3ccccc32)c(-c2ccc(F)cc2)n1 (stereo not drawn), the max response is reported as -1.44% (inactive).
With COCCn1c(=NC(=O)c2ccccc2[N+](=O)[O-])sc2cc(S(C)(=O)=O)ccc21 the max response was 25.9% (active).
With O=S(=O)(c1cccs1)N1CCc2ccccc2C1 the max response was -2.33% (inactive).
For COc1ccc(NC(=O)c2cnc(NS(=O)(=O)c3ccccc3)nc2)cc1, the max response was -2.55% (inactive).
With Cc1ccc(NC(=O)Nc2ccc3oc(C)nc3c2)cc1 the max response was 53.3% (active).
With Nc1nnc2c(C(F)(F)F)nc3ccccc3n12 the max response was -5.14% (inactive).
With O=C(CSc1nnc(-c2ccccc2O)o1)NC1CCCCC1 the max response was -5.38% (inactive).
In the case of Cn1c(S(=O)(=O)O)nc2ccccc21, the max response is reported as -1.42% (inactive).
